A short description of test [1]: reducers of endogenous Her2 protein level, primary screen, SKBR3 breast tumor cells, AlphaScreen, ATP viability (AID 461;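 active = Her2 level under about 52% in both replicate screens, with viability over 70% of control, limit read from the data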;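 for Her2 level: lower value means less Her2 protein in the cells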;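 for viability: percent of carrier control wells set as 100% viability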). Conditions: 18-24 h, measured here: SKBR3 viability, ATP luminescence, at 10 µM. A general note: Bead proximity is the source of the signal in Alpha formats.
Test [2] addresses Receptor tyrosine-protein kinase erbB-2 (Homo sapiens) (UniProt P04626). The description is as above. Conditions: 18-24 h, at 10 µM, stronger effect = lower value.
A short description of test [3]: SK-BR-3 cell growth inhibitors, pilot screen, 24 h, human (AID 572;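 active = viability at or below 10% of carrier control in both of two separate runs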;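 note: compound exposure lasted between 18 and 24 h rather than exactly 24 h; 100% = carrier-treated control wells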). Conditions: SK-BR-3 viability, CellTiter-Glo luminescence, at 10 µM, stronger effect = lower value.
A short description of test [4]: HUVEC growth inhibition – cell-based, human, primary screen (AID 575;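 active = viability at or below 30% in both replicate assays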;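 note: 100% = median of untreated cell wells with 0.1% DMSO on each plate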). To be noted: HUVEC proliferation, CellTiter-Glo luminescence, 72 h; at 10 µM; stronger effect = lower value. Background: Cellular ATP, detected with luciferase, serves as a proxy for viable cell number.
Test [5] in a line: growth inhibitors of H69AR lung tumor, primary screen, human, duplicate replicates (AID 580;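 active = viability at or under a set limit in both replicates, limit being median viability minus 3 SD, cut at about 48% in these data, passing the limit was not always enough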;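 note: 100% = mean luminescence of untreated wells and 0% = no signal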). To be noted: H69AR lung tumor cells viability, ATP luminescence, 72 h; at 10 µM; stronger effect = lower value.
Test [6] in a line: reversal of MRP1-mediated doxorubicin resistance, pilot screen, H69AR cells, doxorubicin co-treatment (AID 601;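 active = viability loss from added drug above about 55%, and viability with drug at most 40%, in both replicates, limit read from the data, passing the limit was not always enough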). Conditions: CellTiter-Glo, 72 h, at 10 µM; for differential viability (reversal): stronger effect = higher value.
The nature of test [7]: 384-well plate pilot, post-Golgi transport modulator project, inhibition of yeast transport mutant growth (AID 636; in the data active = inhibition above about 31%). To be noted: absorbance 615 nm, about 18 h, stronger effect = higher value.
Test [8] can be described thus: growth suppression of yeast trafficking mutant, preliminary HTS, modulators of trafficking downstream of Golgi apparatus project, 1536-format plate, OD 615 nm (AID 637; in the data active = inhibition above about 30%). Conditions: yeast transport mutant growth, absorbance 615 nm, 18 h; stronger effect = higher value.
The nature of test [9]: OD615 S. cerevisiae growth inhibition, permissive medium, pilot counter-assay, permissive growth control for S. cerevisiae lifespan shortening project (AID 705;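 active = growth inhibition above 25% in both replicates, a cutoff set 3 SD above the mean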). Conditions: OD615, 24 h, at 10 µM, stronger effect = higher value.
Test [10] can be described thus: Restrictive medium S. cerevisiae growth inhibition, OD615, pilot screen of yeast lifespan reduction project, restrictive growth control (AID 706;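 active = growth inhibition above a set limit, 3 SD over mean compound inhibition, in both replicates, cut at about 43% in these data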;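 note: modified DeaD lifespan yeast strain shifted to restrictive glucose medium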). To be noted: OD615, 48 h, at 10 µM, stronger effect = higher value.
The nature of test [11]: viability gain of MRP-1-high H69AR cells under doxorubicin, pilot screen, MRP-1 activator project, CellTiter-Glo, duplicate (AID 807).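 Note: compound pretreatment 18-22 h then 72 h combined with doxorubicin; 0% = doxorubicin alone and 100% = vehicle without doxorubicin.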 To be noted: H69AR viability with doxorubicin, CellTiter-Glo luminescence; at 10 µM; stronger effect = higher value.
Test [12] in a line: growth suppression of beta-catenin knockout HCT116, pilot screen, human colon tumor cells (AID 823;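 active = cell viability at or below a set limit in both duplicate runs, the limit being the all-compound median minus 4 SD, cut at about 23% in these data, passing the limit was not always enough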;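 note: 0% = wells killed by 20 µM Hyamine and 100% = untreated DMSO cell wells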). Conditions: CellTiter-Glo, 60 h, at 10 µM, stronger effect = lower value.
Test [13] can be described thus: growth suppression of PTEN-deleted HCT116, pilot screen, cell-based, HCT116 clonal line, CellTiter-Glo (AID 824;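 active = viability at or below 27.92% in each of two runs, the all-compound median minus 4 SD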;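 note: 0% = 20 µM Hyamine control and 100% = vehicle cell control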). Conditions: 60 h, at 10 µM, stronger effect = lower value.
Test [14] is described as follows: inhibitors of the yeast RAM network, pilot screen, dse1pr::URA3 reporter, 5-FOA selection (AID 869;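 active = inhibition over a set limit, the all-compound mean plus 3 SD, in both replicate runs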;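 note: 0% = DMSO wells with no growth and 100% = 10 µM 1-NA-PP1 with full growth; RAM network block rescues cells from 5-FOA so hits raise OD615 growth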). Conditions: S. cerevisiae dse1pr::URA3 5-FOA growth, OD615, 2 d; at 10 µM; stronger effect = higher value; strain carries analog-sensitive mutant Cbk1 kinase.
A short description of test [15]: RAM signaling pathway blockade in yeast – S. cerevisiae, Pdr1DBD-CYC8 efflux-inhibited sensitized strain, primary screen (AID 1298;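 active = RAM network inhibition above 8.4% in each of two replicates, 3 SD over the compound average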;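 note: 0% = DMSO untreated cells without growth and 100% = 10 µM 1-NA-PP1 full growth; higher means more yeast growth rescued from 5-FOA killing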). Conditions: S. cerevisiae cbk1-as DSE1-URA3 strain, 5-FOA growth OD615, 2 d; at 50 µM; stronger effect = higher value.
The mark [16] stands for this setting: H69AR cells + 2 uM doxorubicin, measured here: viability with 2 uM doxorubicin, stronger effect = lower value.
The mark [17] stands for this setting: H69AR cells, compound alone cytotoxicity.

One may read the viability as a read-out of living cells in per cent, often relative to untreated cells. The inhibition is the relative decrease from the control value, in per cent.

Inconclusive results are not listed. Calls of active or inactive are those of the source.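 Rule for the calls, unless noted: active = viability increase at or above a cutoff of the median across tested compounds plus 3 SD (cut at about 8.5% in these data, passing the limit was not always enough); inconclusive = some gains above the cutoff, reason not given; inactive = the rest.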

Sequence of Receptor tyrosine-protein kinase erbB-2 (Homo sapiens) (P04626 whole entry, looked up): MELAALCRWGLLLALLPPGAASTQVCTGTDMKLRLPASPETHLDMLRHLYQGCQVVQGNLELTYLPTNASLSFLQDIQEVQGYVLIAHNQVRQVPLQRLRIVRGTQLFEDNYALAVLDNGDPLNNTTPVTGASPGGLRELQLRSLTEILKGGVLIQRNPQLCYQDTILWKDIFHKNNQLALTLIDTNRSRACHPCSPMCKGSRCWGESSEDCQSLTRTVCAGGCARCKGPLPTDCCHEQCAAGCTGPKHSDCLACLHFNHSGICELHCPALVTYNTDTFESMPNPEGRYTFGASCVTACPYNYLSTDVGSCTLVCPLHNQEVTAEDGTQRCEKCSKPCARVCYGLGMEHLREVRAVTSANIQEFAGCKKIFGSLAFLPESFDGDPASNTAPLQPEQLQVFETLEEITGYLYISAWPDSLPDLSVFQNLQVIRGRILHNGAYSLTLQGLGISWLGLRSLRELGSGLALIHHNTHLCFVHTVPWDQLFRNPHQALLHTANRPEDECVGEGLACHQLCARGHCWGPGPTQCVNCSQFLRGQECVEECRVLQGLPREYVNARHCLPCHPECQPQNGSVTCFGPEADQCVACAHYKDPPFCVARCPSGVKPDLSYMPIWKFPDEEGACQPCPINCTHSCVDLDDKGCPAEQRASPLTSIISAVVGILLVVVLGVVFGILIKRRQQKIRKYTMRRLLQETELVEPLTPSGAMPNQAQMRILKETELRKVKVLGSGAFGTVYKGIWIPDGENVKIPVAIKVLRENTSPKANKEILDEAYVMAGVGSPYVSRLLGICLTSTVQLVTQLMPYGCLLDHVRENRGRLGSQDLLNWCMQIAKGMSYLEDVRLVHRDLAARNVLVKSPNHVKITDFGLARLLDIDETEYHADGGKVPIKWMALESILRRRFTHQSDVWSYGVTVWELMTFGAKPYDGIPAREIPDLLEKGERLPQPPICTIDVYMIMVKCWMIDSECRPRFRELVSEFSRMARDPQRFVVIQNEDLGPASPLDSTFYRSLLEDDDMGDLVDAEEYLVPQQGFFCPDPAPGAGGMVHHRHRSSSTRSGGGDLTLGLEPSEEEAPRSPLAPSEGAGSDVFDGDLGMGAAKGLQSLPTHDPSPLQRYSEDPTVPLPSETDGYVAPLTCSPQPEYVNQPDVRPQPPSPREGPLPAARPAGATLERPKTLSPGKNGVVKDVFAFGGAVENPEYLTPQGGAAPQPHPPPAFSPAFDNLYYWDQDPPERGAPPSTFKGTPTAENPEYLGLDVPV

As for `CCCOC(=O)C1C2C=CC3(CN(c4cccc(Cl)c4)C(=O)C13)O2` (stereo not given), the viability in test [1] is 102%; in [3] it was 102% (inactive); in test [4], 90.4% (inactive); in test [5], 83% (inactive); in test [6] (setting [16]) it was 93.8%; in [6] (setting [17]) it was 83%. The figures for the viability in test [12] and in test [13] were 101% (inactive) and 97.4% (inactive), respectively. Also, in test [2], the Her2 level was 85% (inactive). Moreover, the differential viability (reversal) in test [6] (H69AR cells + 2 uM doxorubicin) was -10.8% (inactive). Further, the inhibition in [7] was -2.93% (inactive); in [8], -0.16% (inactive); in test [14], -0.245% (inactive). Further, the growth inhibition in test [9] is -4.19% (inactive); in test [10], -9.97% (inactive). Moreover, the viability increase in test [11] was -2.05% (inactive). For the same molecule, the RAM network inhibition in test [15] was 3.71% (inactive).

As to `COc1cc2c(cc1OC)CN(C(=O)CSc1nc3[nH]ncc3c(=O)n1-c1ccccc1)CC2`, the viability in test [1] is 105%; in test [3], 105% (inactive); in [4] it was 79.7% (inactive); in test [5] it was 91.7% (inactive); in [6] (setting [16]), 80.1%; in test [6] (setting [17]) it was 91.7%. Besides, the viability is 101% (inactive) in test [12] and 90.9% (inactive) in [13]. Also, the Her2 level in test [2] is 97% (inactive). In test [6] (H69AR cells + 2 uM doxorubicin), the differential viability (reversal) was 11.6% (inactive). Also, the inhibition in test [7] was -4.93% (inactive); in [8], -2.62% (inactive); in test [14], 1.19% (inactive). Moreover, the results for the growth inhibition in test [9] and in test [10] were 0.33% (inactive) and -24.6% (inactive), respectively. The viability increase in test [11] is -1.5% (inactive). Further, in test [15], the RAM network inhibition is 2.58% (inactive).

For the molecule `COC(=O)c1sc(NC(=O)COc2ccccc2OC)nc1C`, the viability in [1] is 99.5%; in test [3] it was 99.5% (inactive); in test [4], 99.8% (inactive); in test [5], 95.1% (inactive); in test [6] (setting [16]), 83.5%; in test [6] (setting [17]) it was 95.1%. Also, the viability in test [12] was 102% (inactive); in test [13], 101% (inactive). Further, the Her2 level in [2] was 90% (inactive). Also, the differential viability (reversal) in test [6] (H69AR cells + 2 uM doxorubicin) was 11.6% (inactive). Besides, the inhibition is -6.22% (inactive) in [7], -4% (inactive) in test [8] and 1.06% (inactive) in test [14]. For the same molecule, the growth inhibition in [9] is -1.71% (inactive); in test [10], -0.995% (inactive). The viability increase in [11] is -1.51% (inactive). In addition, in [15], the RAM network inhibition was 9% (inactive).

With `CCCCS(=O)(=O)NC1=NCN(CCOC(=O)c2ccccc2)CN1`, the viability is 95.5% in test [1]; 95.5% (inactive) in test [3]; 104% (inactive) in test [4]; 102% (inactive) in test [5]; 87.6% in test [6] (setting [16]); 102% in test [6] (setting [17]). The viability is 91.8% (inactive) in test [12] and 93.2% (inactive) in test [13]. Also, the Her2 level in test [2] was 84.5% (inactive). Also, the differential viability (reversal) in [6] (H69AR cells + 2 uM doxorubicin) was 14.3% (inactive). Besides, the inhibition in test [7] was -3.6% (inactive); in test [8], 2.58% (inactive); in test [14], 0.005% (inactive). The growth inhibition is -8.81% (inactive) in test [9] and -6.13% (inactive) in test [10]. The viability increase in test [11] is -2.67% (inactive). In addition, in test [15], the RAM network inhibition is 0.98% (inactive).

Turning to `CC1CCN(S(=O)(=O)c2cccc(C(=O)Nc3ccccn3)c2)CC1`, the viability in [1] is 86%; in test [3], 86% (inactive); in [4], 86.7% (inactive); in test [5], 94.3% (inactive); in test [6] (setting [16]), 96.8%; in [6] (setting [17]) it was 94.3%. Besides, the results for the viability in [12] and in test [13] were 93.9% (inactive) and 97.7% (inactive), respectively. Further, the Her2 level in test [2] is 104% (inactive). In addition, in [6] (H69AR cells + 2 uM doxorubicin), the differential viability (reversal) was -2.55% (inactive). Besides, the inhibition in test [7] is 4.1% (inactive); in test [8], 1.83% (inactive); in test [14], -0.08% (inactive). Further, the growth inhibition in test [9] was 8.12% (inactive); in test [10], 3.79% (inactive). The viability increase in test [11] is -1.96% (inactive). In addition, the RAM network inhibition in test [15] was 4.54% (inactive).

The values are drawn from PubChem BioAssay.
